# Screening data (PubChem BioAssay)
# TWEAK Fn14 block – TWEAK-Fn14 signaling inhibition. 2% of 360,000 active. inhibition, % at 10 µM. TWEAK-stimulated Fn14 reporter cells, luciferase luminescence, 8 h; in the data active = inhibition above about 50%
# Peg3 prom inh-1 – reduces Peg3 promoter-driven luciferase expression in HeLa; HeLa PEG-Prom luciferase reporter, luminescence, overnight; inhibition, % at 20 µM; 1.7% of 360,000 active;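 active = inhibition of at least 50% at 20 µM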
# CF NFkB inh – cystic fibrosis NF-kB activation inhibition. KKLEB NF-kB-GFP reporter, PAF-induced, GFP fluorescence overnight. inhibition, % at 5 µM. 0.86% of 360,000 active;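 active = at least 50% inhibition at 5 µM, scaled per plate between neutral and stimulator controls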;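 note: PAF is a Pseudomonas aeruginosa culture filtrate used as stimulus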
# KKLEB tox – counter-screen for CF NF-kB inhibitors: cytotoxicity; KKLEB CF airway cells viability, ATPlite luminescence, overnight; hits give low values; cells stimulated with P. aeruginosa culture filtrate; activity change (cytotoxicity), % at 5 µM; 0.36% of 360,000 active; AID 602141;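 active = corrected activity change at or below -50% at 5 µM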
# HIF-2a block – blocks HIF-2a reporter activity; 786-0 RCC cells HIF-2a reporter, luciferase luminescence, overnight; inhibition, % at 18.8 µM; 0.72% of 360,000 active;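 active = inhibition of the luminescence signal of 40% or more relative to plate controls, in a single-dose primary screen at 18.75 µM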
# TROY NFkB inh – inhibitors of TROY-dependent NF-kB signaling; inhibition, % at 10 µM; AID 1347056; 0.98% of 360,000 active; Q293 LMP1-TROYcd NF-kB luciferase reporter, 4 h;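 active = compounds whose plate-normalised and pattern-corrected inhibition of the luciferase reporter signal at the single screening dose is 50% or more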
# Peg3 prom inh-2 – Peg3 promoter inhibition confirmation; shares compounds with Peg3 prom inh-1; HeLa PEG-Prom luciferase reporter, luminescence, overnight; inhibition, % at 20 µM; 84% of 1,300 active;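 active = at 20 µM dose, 40% or more inhibition averaged across four replicates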
# Numbers stand for hits; – = inactive; · = not tested or not shown; ! = a repeat was not active. In the library only some 4% were active in any assay of this set; here they are far more common.
SMILES,TWEAK Fn14 block,Peg3 prom inh-1,CF NFkB inh,KKLEB tox,HIF-2a block,TROY NFkB inh,Peg3 prom inh-2
CCCSc1ccc2nc(-c3ccccc3)cn2c1,97,77,–,-70,69,78,69
COc1ccc(CNC(=S)NC2CCCC2)cc1,–,–,–,–,–,–,·
N#CCCSc1ccccc1NC(=O)c1cc(=O)c2ccccc2o1,–,–,–,–,–,–,·
CC(=O)Nc1ccc(Nc2nc(C)c([N+](=O)[O-])c(Nc3ccccc3)n2)cc1,67,64,–,–,–,53,56
Cc1nn(-c2ccccc2)c(C)c1/C=N/NC(=O)c1cc(C(C)(C)C)[nH]n1,–,–,–,–,–,–,·
Cc1ccc(C2Nc3ccc4ccccc4c3C3=C2C(=O)CC(C)(C)C3)o1 (stereo not drawn),–,–,–,–,–,–,·
Cc1noc(C)c1CSCC(=O)OCC(=O)Nc1sccc1C#N,–,–,–,–,–,–,·
Cc1ccc(NC(=O)c2nc[nH]c2C(=O)NCCCCNC(=O)c2[nH]cnc2C(=O)Nc2ccc(C)cc2)cc1,–,74,86,-83,–,–,43
COc1cccc(-c2cccc(-c3nc(C(=O)Nc4ccc(-c5ccccc5)cc4)cc4c3[C@H](CCO)N(S(=O)C(C)(C)C)C4)c2)c1 (stereo partly drawn),–,78,–,–,–,–,–
CC(C)c1nnc(NC(=O)CC(=O)Nc2ccccc2C(=O)O)s1,83,57,–,–,–,–,–
Cc1ccc(NC(=O)Cn2c(O)c(N=NC(=O)c3ccncc3)c3ccccc32)cc1,–,–,–,–,–,–,·
O=C(N/N=C/c1ccccc1Cl)c1n[nH]c2c1CCCC2,97,78,–,–,–,74,–
CCN(CC)CCN1CCN(c2cncc(-c3ccc4ccccc4c3)n2)CC1,–,71,–,–,–,–,90
O=C(NCc1cccnc1)C(=O)Nc1ccc([N+](=O)[O-])cc1,–,–,–,–,–,–,·
COc1ccc(CN(C)C(=O)c2cc(-c3ccccc3)nc3ccc(C)cc23)c(OC)c1OC,–,58.8,–,–,–,–,59.5
OC[C@@H]1[C@@H](c2ccc(Cl)cc2)C(c2ccccc2)=NN1c1ccccc1,–,–,–,–,–,–,·
CCOC(=O)NC(=S)Nc1ccc(OC)cc1,–,–,–,–,–,–,·
Cc1cc(O)c(C(C)C)cc1NC(=O)Nc1ccc([N+](=O)[O-])cc1,–,–,–,–,–,–,·
COc1cc2ccnc(C=NO)c2cc1OC,–,–,–,–,–,–,·
CCc1ccccc1NC(=O)c1cc(-c2cccc(O)c2)on1,–,–,–,–,–,–,·
Cn1c(=O)c(Oc2cc(Cl)cc(Cl)c2)nc2ccccc21,–,68,–,–,–,–,–
CCOc1ccc(C(=O)NC2CCN(S(=O)(=O)c3ccccc3)CC2)cc1,–,–,–,–,–,–,·
O=C(CN1C(=O)NC2(CCCC2)C1=O)OCCOc1ccccc1,–,–,–,–,–,–,·
Cn1c2ccccc2c2ccc3c(c21)C(=O)C=CC3=O,–,104,–,–,–,–,101
Cc1nc(N2CCN(c3ccccc3O)CC2)c2c(-c3ccccc3)csc2n1,–,66.0,–,–,–,–,65.8
SMILES,TWEAK Fn14 block,Peg3 prom inh-1,CF NFkB inh,KKLEB tox,HIF-2a block,TROY NFkB inh,Peg3 prom inh-2
O=C1CN(C(=O)COc2ccc(Cl)c(Cl)c2)c2ccccc2N1,–,–,–,–,–,–,·
Cc1ccc(S(=O)(=O)CCSC(=N)N)cc1,–,55,–,–,–,–,47
Cc1c(C(=O)N2CCN(c3ccc(F)cc3)CC2)sc2ncnc(N3CCN(c4ccccn4)CC3)c12,60,50,–,–,–,53,87
O=C1OC(C(Cl)(Cl)Cl)Nc2ccccc21 (stereo not drawn),–,–,–,–,–,–,·
CC(C)COP(=O)(c1ccc(N(C)C)cc1)C(O)c1ccncc1 (stereo not drawn),–,–,–,–,–,–,·
CCC(=O)NC(c1ccc(OC)c(OC)c1)c1cc(Cl)c2cccnc2c1O (stereo not drawn),–,55,–,–,–,–,63
